Active and inactive are the calls of the source. Entries that show only a call come without a potency. Unless noted, calls follow the shape of the dose curve; as a rule, active = well fitted curve in the direction sought with a large enough effect in the repeat runs; inconclusive = weak or mixed curves; inactive = no such curve, though single readings can be large; an effect the other way counts as inactive or inconclusive.
Tests used:
[1] = qHTS assay to identify small molecule antagonists of the glucocorticoid receptor (GR) signaling pathway - cell viability counter screen (AID 720693); also: nearly all actives have a fitted effect of over 55% in size; also: potency is read from the fitted curve at half-maximal effect
[2] = qHTS assay for identifying genotoxic compounds that show differential cytotoxicity against isogenic chicken DT40 cell lines with known DNA damage response pathways - wild type cell line (AID 743012); also: nearly all actives have a fitted effect of over 60% in size; also: potency is read from the fitted curve at half-maximal effect
How it was run: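 Endpoint: CellTiter-Glo luminescence, 30 min RT. Cells: wild type DT40, 300/well. Exposure: compounds in DMSO, 40 h, 37 C/5% CO2, after ~0.5 h pre-incubation.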

[3] = qHTS assay for identifying genotoxic compounds that show differential cytotoxicity against isogenic chicken DT40 cell lines with known DNA damage response pathways - Rad54/Ku70 mutant cell line (AID 743015); also: nearly all actives have a fitted effect of over 60% in size; also: potency is read from the fitted curve at half-maximal effect
[4] = biological target: Androgen receptor (Homo sapiens) (UniProt P10275); test: qHTS assay to identify small molecule antagonists of the androgen receptor (AR) signaling pathway (AID 743035; active = well fitted inhibition curve with a large enough effect in the signal ratio in the repeat runs, not every such curve was filed as active; inconclusive = weak or mixed curves, or effect the other way; inactive = no such curve, though single readings can be large or run the other way; the % refers to the signal ratio)
Sequence of Androgen receptor (Homo sapiens) (P10275 whole entry, looked up): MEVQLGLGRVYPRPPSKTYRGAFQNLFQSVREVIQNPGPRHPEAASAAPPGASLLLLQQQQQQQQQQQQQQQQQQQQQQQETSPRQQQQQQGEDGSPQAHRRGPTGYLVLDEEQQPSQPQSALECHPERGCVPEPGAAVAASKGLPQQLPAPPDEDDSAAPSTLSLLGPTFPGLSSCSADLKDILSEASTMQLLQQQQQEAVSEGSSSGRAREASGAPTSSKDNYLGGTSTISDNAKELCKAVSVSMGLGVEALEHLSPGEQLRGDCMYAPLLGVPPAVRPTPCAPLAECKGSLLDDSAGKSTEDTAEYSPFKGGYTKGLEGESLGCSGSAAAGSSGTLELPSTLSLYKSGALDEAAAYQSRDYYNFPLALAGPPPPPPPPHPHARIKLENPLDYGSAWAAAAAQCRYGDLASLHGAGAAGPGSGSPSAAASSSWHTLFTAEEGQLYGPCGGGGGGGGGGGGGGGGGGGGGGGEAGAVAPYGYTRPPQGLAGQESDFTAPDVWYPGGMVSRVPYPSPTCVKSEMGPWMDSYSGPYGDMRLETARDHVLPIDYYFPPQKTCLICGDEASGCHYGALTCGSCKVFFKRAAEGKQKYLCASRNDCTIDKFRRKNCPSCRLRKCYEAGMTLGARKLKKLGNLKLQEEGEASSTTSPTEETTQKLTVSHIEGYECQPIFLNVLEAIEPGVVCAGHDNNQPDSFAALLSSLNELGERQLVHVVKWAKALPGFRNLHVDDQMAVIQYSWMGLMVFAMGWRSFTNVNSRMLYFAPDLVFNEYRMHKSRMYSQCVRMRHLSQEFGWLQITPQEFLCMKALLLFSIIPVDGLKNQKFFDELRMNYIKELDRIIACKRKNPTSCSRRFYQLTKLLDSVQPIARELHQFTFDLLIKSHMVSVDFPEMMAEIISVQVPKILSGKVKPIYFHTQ
How it was run: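 R1881 agonist challenge of a HEK293 UAS-beta-lactamase AR reporter line in the presence of compound (16 h, 37C); signal taken as FRET fluorescence after 2 h with LiveBLAzer B/G substrate at room temperature.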

[5] = biological target: Androgen receptor (Homo sapiens) (UniProt P10275); test: qHTS assay to identify small molecule agonists of the androgen receptor (AR) signaling pathway (AID 743036; active = well fitted activation curve with a large enough effect in the signal ratio in the repeat runs, with a control signal flat, not every such curve was filed as active; inconclusive = weak or mixed curves, or effect the other way; inactive = no such curve, though single readings can be large or run the other way; the % refers to the signal ratio)
How it was run: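 AR-bla HEK293 cells, 2,000/well; 4 h preincubation 37C/5% CO2; compound (DMSO) 16 h at 37C; LiveBLAzer B/G FRET substrate 2 h RT; fluorescence intensity read-out.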

[6] = biological target: Androgen receptor (Homo sapiens) (UniProt P10275); test: qHTS assay to identify small molecule agonists of the androgen receptor (AR) signaling pathway using the MDA cell line (AID 743040; also: nearly all actives have a fitted effect of over 20% in size)
How it was run: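 Testing was done with the MDA-kb2 AR-luc line, a human breast carcinoma stably transfected with MMTV-luciferase containing AR and GR response elements. Cells were exposed 16 h at 37C before ONE-Glo luminescence detection.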

[7] = qHTS assay to identify small molecule antagonists of the androgen receptor (AR) signaling pathway using the MDA cell line - cell viability counter screen (AID 743041; also: nearly all actives have a fitted effect of over 45% in size)
How it was run: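 Compound exposure lasted 16 h at 37C in MDA-kb2 AR-luc cells stimulated with R1881. Protease-based CellTiter-Fluor reagent was applied for the final 30 min and fluorescence measured.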

[8] = biological target: Androgen receptor (Homo sapiens) (UniProt P10275); test: qHTS assay to identify small molecule antagonists of the androgen receptor (AR) signaling pathway using the MDA cell line (AID 743042; also: nearly all actives have a fitted effect of over 55% in size)
How it was run: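 MDA-kb2 breast carcinoma cells carrying MMTV-luciferase (AR/GR responsive) were co-treated with compounds and the agonist R1881 for 16 h at 37C. Inhibition read as ONE-Glo luminescence; CellTiter-Fluor fluorescence measured in parallel for cytotoxicity.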

[9] = qHTS assay to identify small molecule antagonists of the thyroid receptor (TR) signaling pathway - cell viability counter screen (AID 743064); also: nearly all actives have a fitted effect of over 50% in size
How it was run: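 GH3.TRE-Luc cells, 4 h pre-plating; cpd + T3 1 nM final; 37 °C 23.5 h; CellTiter-Fluor 30 min; fluorescence read.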

[10] = qHTS assay to identify small molecule antagonists of the thyroid receptor (TR) signaling pathway (AID 743065); also: nearly all actives have a fitted effect of over 55% in size; also: potency is read from the fitted curve at half-maximal effect
How it was run: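 GH3.TRE-Luc rat pituitary cells (two TREs driving luciferase) were dosed with compound, then stimulated with 1 nM T3 (final) for 23.5 h at 37 C. ONE-Glo luminescence was the read-out, with CellTiter-Fluor fluorescence as the cytotoxicity counter-screen.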

[11] = system: thyroid hormone receptor (rat, GH3 cells); test: qHTS assay to identify small molecule agonists of the thyroid receptor (TR) signaling pathway (AID 743066; calls by dose curve)
[12] = qHTS assay to identify small molecule antagonists of the estrogen receptor alpha (ER-alpha) signaling pathway - cell viability counter screen (AID 743074; calls by dose curve; also: nearly all actives have a fitted effect of over 45% in size)
[13] = biological target: Estrogen receptor (Homo sapiens) (UniProt P03372); test: qHTS assay to identify small molecule agonists of the estrogen receptor alpha (ER-alpha) signaling pathway (AID 743075; calls by dose curve)
Sequence of Estrogen receptor (Homo sapiens) (P03372 whole entry, looked up): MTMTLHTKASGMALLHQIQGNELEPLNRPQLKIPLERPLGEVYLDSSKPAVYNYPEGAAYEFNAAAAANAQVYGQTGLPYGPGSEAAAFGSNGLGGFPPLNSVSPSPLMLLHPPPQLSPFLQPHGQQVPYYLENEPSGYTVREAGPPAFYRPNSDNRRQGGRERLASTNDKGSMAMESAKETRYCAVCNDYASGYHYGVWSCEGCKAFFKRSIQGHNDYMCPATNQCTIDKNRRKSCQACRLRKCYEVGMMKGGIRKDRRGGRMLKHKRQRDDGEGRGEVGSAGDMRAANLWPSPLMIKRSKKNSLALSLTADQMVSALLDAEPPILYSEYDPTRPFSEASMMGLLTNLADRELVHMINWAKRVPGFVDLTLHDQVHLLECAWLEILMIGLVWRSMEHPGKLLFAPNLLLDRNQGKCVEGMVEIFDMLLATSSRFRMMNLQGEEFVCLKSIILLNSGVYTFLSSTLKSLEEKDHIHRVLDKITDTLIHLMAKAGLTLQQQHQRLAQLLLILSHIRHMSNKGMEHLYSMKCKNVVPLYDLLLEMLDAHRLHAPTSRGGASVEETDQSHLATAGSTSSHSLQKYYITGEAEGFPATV

[14] = biological target: Estrogen receptor (Homo sapiens) (UniProt P03372); test: qHTS assay to identify small molecule agonists of the estrogen receptor alpha (ER-alpha) signaling pathway using the BG1 cell line (AID 743079); also: nearly all actives have a fitted effect of over 20% in size; also: potency is read from the fitted curve at half-maximal effect
[15] = qHTS assay to identify small molecule antagonists of the estrogen receptor alpha (ER-alpha) signaling pathway using the BG1 cell line (AID 743080; calls by dose curve;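 also: BG1 cells stimulated with 17beta-estradiol alongside compound; series mostly up to about 70 µM; nearly all actives have a fitted effect of over 25% in size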)
How it was run: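 BG1-Luc-4E2 cells (endogenous full-length ER-alpha, stable 4×ERE-luciferase) were starved 5 days in phenol-red-free medium with 10% charcoal-stripped FBS, plated 24 h, then given compound plus 17beta-estradiol for 21.5 h at 37 C; ONE-Glo luminescence read after 30 min.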

[16] = qHTS assay to identify small molecule antagonists of the estrogen receptor alpha (ER-alpha) signaling pathway using the BG1 cell line - cell viability counter screen (AID 743081);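 also: compound given together with 17beta-estradiol as the ER stimulus; series mostly up to about 70 µM; nearly all actives have a fitted effect of over 45% in size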
Aromatase (Homo sapiens) = Aromatase (Homo sapiens) (UniProt P11511); test: qHTS assay to identify aromatase inhibitors (AID 743083); also: nearly all actives have a fitted effect of over 55% in size; also: potency is read from the fitted curve at half-maximal effect
Sequence of Aromatase (Homo sapiens) (P11511 whole entry, looked up): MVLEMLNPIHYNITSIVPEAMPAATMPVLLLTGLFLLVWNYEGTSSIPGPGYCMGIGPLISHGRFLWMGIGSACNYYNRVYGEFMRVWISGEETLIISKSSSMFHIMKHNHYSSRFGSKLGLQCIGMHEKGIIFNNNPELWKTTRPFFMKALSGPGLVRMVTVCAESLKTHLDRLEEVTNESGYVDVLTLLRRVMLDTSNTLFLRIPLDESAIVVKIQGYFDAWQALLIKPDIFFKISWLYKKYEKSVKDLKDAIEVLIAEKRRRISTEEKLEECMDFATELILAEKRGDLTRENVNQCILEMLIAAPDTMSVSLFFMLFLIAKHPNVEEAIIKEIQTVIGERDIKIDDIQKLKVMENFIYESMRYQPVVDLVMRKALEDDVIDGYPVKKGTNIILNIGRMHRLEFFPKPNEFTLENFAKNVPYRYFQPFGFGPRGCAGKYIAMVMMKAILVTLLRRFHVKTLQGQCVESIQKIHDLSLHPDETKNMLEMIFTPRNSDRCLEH

[17] = qHTS assay to identify small molecule antagonists of the androgen receptor (AR) signaling pathway - cell viability counter screen (AID 743033; also: nearly all actives have a fitted effect of over 45% in size; also: potency is read from the fitted curve at half-maximal effect)
[18] = biological target: Estrogen receptor (Homo sapiens) (UniProt P03372); test: qHTS assay to identify small molecule antagonists of the estrogen receptor alpha (ER-alpha) signaling pathway (AID 743069; active = well fitted curve in the direction sought with a large enough effect in the signal ratio in the repeat runs, not every such curve was filed as active; inconclusive = weak or mixed curves, or effect the other way; inactive = no such curve, though single readings can be large or run the other way; the % refers to the signal ratio; also: potency is read from the fitted curve at half-maximal effect)
How it was run: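 In this cell-based reporter format, GripTite HEK293 cells harbouring ER-alpha-UAS-bla were grown overnight with 2% charcoal-stripped FBS, dosed with DMSO-dissolved compounds, then challenged with 17beta-estradiol. After 18 hr at 37C, beta-lactamase activity was detected by FRET fluorescence.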

[19] = qHTS assay for identifying genotoxic compounds that show differential cytotoxicity against isogenic chicken DT40 cell lines with known DNA damage response pathways - Rev3 mutant cell line (AID 743014); also: nearly all actives have a fitted effect of over 55% in size

| SMILES | Potency [1] | Potency [2] | Potency [3] | Potency [4] | Potency [5] | Potency [6] | Potency [7] | Potency [8] | Potency [9] | Potency [10] | Potency [11] | Potency [12] | Potency [13] | Potency [14] | Potency [15] | Potency [16] | Potency (Aromatase (Homo sapiens)) | Potency [17] | Potency [18] | Potency [19] |
| --- | --- | --- | --- | --- | --- | --- | --- | --- | --- | --- | --- | --- | --- | --- | --- | --- | --- | --- | --- | --- |
| CN1CCN(C(c2ccccc2)c2ccccc2)CC1 | inactive | inactive | inactive | inactive | inactive | inactive | inactive | inactive | inactive | inactive | inactive | inactive | inactive | inactive | inactive | inactive | inactive |  |  |  |
| O=C1OC(CN2CCOCC2)CN1/N=C/c1ccc([N+](=O)[O-])o1 (stereo not given) | inactive | inactive |  | inactive | inactive | inactive | inactive | inactive | inactive | inactive | inactive | inactive | inactive | inactive | inactive | inactive | inactive | inactive | inactive |  |
| CCC(Cl)CCC(Cl)C(Cl)CC(Cl)C(Cl)C(Cl)CCl (stereo not given) | inactive |  | inactive |  |  |  |  |  | inactive | inactive | inactive | inactive |  |  |  | inactive | inactive | inactive |  | inactive |
| CC1=CC[C@H](C(C)C)C=C1 | inactive | 61.1 µM (active) | 61.1 µM (active) |  |  |  | inactive |  | inactive |  |  | inactive | inactive | inactive | inactive | inactive | inactive |  |  |  |
| O=C(O)c1ccco1 | inactive |  | inactive |  |  |  | inactive |  |  | inactive | inactive | inactive | inactive | inactive | inactive | inactive | inactive | inactive | inactive | inactive |
| Cc1ccccc1S(=O)(=O)O | inactive |  | inactive |  |  |  | inactive |  | inactive | inactive | inactive | inactive |  |  |  | inactive |  | inactive |  | inactive |
| OCCNCc1ccccc1 | inactive |  | inactive | inactive | inactive | inactive | inactive | inactive | inactive | inactive | inactive | inactive | inactive | inactive | inactive | inactive | inactive | inactive | inactive | inactive |
| CC(C)=CCC/C(C)=C/CC/C(C)=C/CO | inactive | 34.4 µM (active) | 30.6 µM (active) |  |  |  | inactive |  |  | 61.1 µM (active) | inactive | inactive |  |  |  | inactive |  |  |  |  |
| O=C(O)c1ccc(-n2nc(-c3ccccc3O)nc2-c2ccccc2O)cc1 | inactive | 13.3 µM (active) | 18.8 µM (active) |  |  |  | inactive |  |  | 29.8 µM (active) |  | inactive | inactive |  |  | inactive |  | inactive |  |  |
| CC1=CC=C(C(C)C)CC1 | inactive |  |  |  |  |  | inactive |  | inactive |  |  | inactive | inactive | inactive | inactive | inactive | inactive | inactive |  | inactive |
| C=CC(=O)OCCOCCOC(=O)C=C | inactive | 9.73 µM (active) | 9.73 µM (active) |  |  |  |  |  |  | 68.9 µM (active) | inactive |  | inactive | 6.14 µM (active) |  |  | 13.7 µM (active) | 39.1 µM (active) | 61.9 µM [inconclusive] (active) |  |
| CCCCC1=NC2(CCCC2)C(=O)N1Cc1ccc(-c2ccccc2-c2nn[nH]n2)cc1 | inactive | inactive | inactive |  |  |  | inactive |  |  |  |  | inactive | inactive | inactive | inactive | inactive | inactive | inactive | inactive |  |
| O=C(OCCCCCCOC(=O)c1ccccc1)c1ccccc1 | inactive | 61.1 µM (active) | 54.5 µM (active) |  |  |  | inactive |  | inactive | inactive | inactive | inactive | inactive | 43.3 µM (active) | inactive | inactive | inactive |  | inactive |  |
| O=C(Nc1ccc(S(=O)(=O)N2CCOCC2)cc1)c1cc(Cl)ccc1NS(=O)(=O)c1ccc(Cl)s1 | 16.9 µM (active) |  |  |  |  |  | inactive |  |  | 18.8 µM (active) |  |  | inactive | inactive | inactive | inactive | inactive | inactive |  |  |
| CCOCC(O)COc1ccc(NC(=O)CC[S+](C)C)cc1 (stereo not given) | inactive |  | inactive |  |  |  | inactive |  | inactive | inactive | inactive | inactive | inactive | inactive | inactive | inactive | inactive | inactive |  |  |
| COc1ccnc(CS(=O)c2nc3ccc(OC(F)F)cc3[nH]2)c1OC (stereo not given) | inactive |  |  |  |  |  | inactive |  | inactive |  | inactive | inactive | inactive |  | inactive | inactive | inactive | inactive |  |  |
